Only a sample is shown.
CYP2C19 inh: human CYP2C19 inhibition | CYP2C19 Supersomes, luciferin-H EGE luminescence, 30 min | actives 21% (n = 96,000) | inhibition, % at 5 µM;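 active = CYP2C19 inhibition above a set limit at 5 µM in the primary screen, cut at about 50% in these data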;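 note: plate controls were negative control wells for no effect and 2.5 mM tranylcypromine positive control for full effect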
CYP2C19 activ: increases human CYP2C19 enzyme activity. P33261. recombinant CYP2C19, luciferin-H EGE luminescence; stronger effect = higher value; 0 = fully inhibited enzyme, 1 = untreated enzyme. activation factor at 5 µM. 96,000 tested, under 10 active. AID 1025;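 active = activation factor of at least 2 at 5 µM in the primary screen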;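 note: 0 = wells with 2.5 mM tranylcypromine and 1 = vehicle-only wells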
PostGolgi yeast: growth inhibition of a yeast mutant, post-Golgi transport screen; actives 0.9% (n = 98,000); post-Golgi transport phenotypic cell assay; inhibition, % at 10 µM;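 note: yeast cells grown in 1536-well plates; yeast grown about 18 h at 30C before absorbance read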
CYP2C9 inh: human CYP2C9 inhibition | CYP2C9 Supersomes, luciferin-H conversion, luminescence | inhibition, % at 5 µM | actives 20% (n = 96,000);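 active = blocking of liver enzyme CYP2C9 beyond about 50% at 5 µM, limit read from the data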
CYP2C9 activ: increases human cytochrome P450 2C9 activity; P11712; recombinant CYP2C9, luciferin-H conversion, luminescence; stronger effect = higher value; factor 1 = untreated enzyme, 0 = blocked; activation factor at 5 µM; actives 1.4% (n = 96,000); AID 1024;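 active = activation factor of 2 or more for CYP2C9 at a 5 µM dose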;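 note: 0 = sulfaphenazole-blocked wells and 1 = vehicle-only wells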
PostGolgi ctrl: yeast control strain growth, post-Golgi counter-screen. actives 5% (n = 98,000). inhibition, % at 10 µM. efflux-deficient yeast background strain, growth absorbance A615, 16 h
Active calls of the source: *. Cut-off read from the data, not from the text of the source, unless noted: active = inhibition above about 30%; inactive = the rest.

`CN1CCN(CCCNC(=O)Cn2nc(-c3ccccc3)ccc2=O)CC1` gave CYP2C19 inh -10, CYP2C19 activ 1.1, PostGolgi yeast 41*, CYP2C9 inh -15, CYP2C9 activ 1.1 and PostGolgi ctrl -1.
For COC(=O)c1ccc(NC(=O)c2ccc(C)cc2)o1 the results were CYP2C19 inh 0, CYP2C19 activ 1, PostGolgi yeast -9, CYP2C9 inh 3, CYP2C9 activ 1 and PostGolgi ctrl -5.
Screening c1ccc(Oc2cnc3ccccc3n2)cc1 returned CYP2C19 inh 30, CYP2C19 activ 0.7, PostGolgi yeast -1, CYP2C9 inh 2, CYP2C9 activ 1 and PostGolgi ctrl 1.
CC(=O)c1cccc(OCCN2C(=O)NC(C)(C)C2=O)c1 was read as CYP2C19 inh 34, CYP2C19 activ 0.7, PostGolgi yeast 9, CYP2C9 inh 50*, CYP2C9 activ 0.5 and PostGolgi ctrl 4.
For COC(=O)c1c(-n2cnnn2)sc(C)c1C the results were CYP2C19 inh 10, CYP2C19 activ 0.9, PostGolgi yeast 10, CYP2C9 inh 2, CYP2C9 activ 1 and PostGolgi ctrl 9.
`Cc1ccc(-c2nc(NC(=O)c3nn(C)cc3[N+](=O)[O-])sc2C)cc1` gave CYP2C19 inh 13, CYP2C19 activ 0.9, PostGolgi yeast 14, CYP2C9 inh 17, CYP2C9 activ 0.8 and PostGolgi ctrl 1.
COc1ccc(CCNS(=O)(=O)c2cccs2)cc1 was read as CYP2C19 inh 99*, CYP2C19 activ 0, PostGolgi yeast 3, CYP2C9 inh 90*, CYP2C9 activ 0.1 and PostGolgi ctrl 4.
Screening COc1ccc(-c2nc(CCNS(=O)(=O)c3ccc4c(c3)OCCO4)cs2)cc1 returned CYP2C19 inh 98*, CYP2C19 activ 0, PostGolgi yeast -1, CYP2C9 inh 80*, CYP2C9 activ 0.2 and PostGolgi ctrl 23.
Screening CCN1CCN(Cc2ccc(NC(=O)Nc3cccs3)cc2)CC1 returned CYP2C19 inh -30, CYP2C19 activ 1.3, PostGolgi yeast -5, CYP2C9 inh -22, CYP2C9 activ 1.2 and PostGolgi ctrl 5.
CCCCNc1ccccc1C(=O)OCC(=O)Nc1ccc(S(N)(=O)=O)cc1 was read as CYP2C19 inh 23, CYP2C19 activ 0.8, PostGolgi yeast -7, CYP2C9 inh 86*, CYP2C9 activ 0.1 and PostGolgi ctrl 4.
`CCCCn1c(SCC2CCCCO2)nc2cc(S(N)(=O)=O)ccc21` (stereo not given) gave CYP2C19 inh 7, CYP2C19 activ 0.9, PostGolgi yeast 4, CYP2C9 inh 46, CYP2C9 activ 0.5 and PostGolgi ctrl 1.
For CN1CCN(C(=O)c2ccc3ccccc3c2)CC1 the results were CYP2C19 inh 13, CYP2C19 activ 0.9, PostGolgi yeast 2, CYP2C9 inh -29, CYP2C9 activ 1.3 and PostGolgi ctrl 17.
For COc1cccc(CNn2c(-c3cccc(C)c3)nc3ccccc3c2=O)c1O the results were CYP2C19 inh 80*, CYP2C19 activ 0.2, PostGolgi yeast -1, CYP2C9 inh 44, CYP2C9 activ 0.6 and PostGolgi ctrl 47*.
`CCOC(=O)N1CCN(C(=O)CSCc2ccc(C)cc2)CC1` gave CYP2C19 inh 12, CYP2C19 activ 0.9, PostGolgi yeast -1, CYP2C9 inh 13, CYP2C9 activ 0.9 and PostGolgi ctrl 11.
For N#Cc1c(-c2ccccc2)[nH]c(=S)[nH]c1=O the results were CYP2C19 inh 12, CYP2C19 activ 0.9, PostGolgi yeast 14, CYP2C9 inh 30, CYP2C9 activ 0.7 and PostGolgi ctrl -5.
Cc1onc(-c2c(F)cccc2Cl)c1C(=O)NC1=NCCS1 was read as CYP2C19 inh 54*, CYP2C19 activ 0.5, PostGolgi yeast -3, CYP2C9 inh 67*, CYP2C9 activ 0.3 and PostGolgi ctrl 2.
`COc1ccc(Cl)cc1NC(=O)CCN1CCN(C)CC1` gave CYP2C19 inh -6, CYP2C19 activ 1.1, PostGolgi yeast 11, CYP2C9 inh -6, CYP2C9 activ 1.1 and PostGolgi ctrl 3.

Bioassay records: PubChem, several laboratories
